PubChem BioAssay (Tox21)
Inconclusive results are not listed. A number with no mark means an inactive call. Active and inactive are the calls of the source. Calls come from the whole dose curve; as a rule, active = well fitted cell-killing curve with a large enough effect in the repeat runs; inconclusive = weak or mixed curves, or effect the other way; inactive = no such curve, though single readings can be large or run the other way. Where a SMILES comes first, the peptide text is derived from it.

Assay: qHTS assay to identify small molecule antagonists of the retinoid-related orphan receptor gamma (ROR-gamma) signaling pathway - cell viability counter screen (AID 1159520); note: nearly all actives have a fitted effect of over 50% in size
Conditions: Tet-on RORgamma CHO cells viability, ATP luminescence, 16 h; series mostly up to 92.4 µM
Source text: U.S. Tox21 Program National Center for Advancing Translational Sciences [NCATS] NIH Chemical Genomics Center [NCGC] U.S. Environmental Protection Agency [EPA] National Institutes of Environmental Health Sciences [NIEHS] National Toxicology Program [NTP] U.S. Food and Drug Administration [FDA] Tox21 Assay Overview: Nuclear steroid hormone receptors are involved in many biological processes including inflammatory responses, cell proliferation, and apoptosis. Environmental factors or compounds disrupting these nuclear receptor pathways and gene expression may promote susceptibility to immunotoxicants and autoimmune diseases. One important group of these expression factors are the retinoid-related orphan receptors. To assess compounds that may interfere with the retinoid-related orphan receptor gamma (ROR-gamma) transcription factor, a cell-based luciferase assay was used. The CHO cell-based assay utilizes a TET-inducible ROR expression factor and ROR response element-LUC reporter gene. Reporter gene activity was induced using Doxycycline Hyclate and measured after 16 hr incubation. Tet-on ROR gamma CHO cells were used to screen against the Tox21 10K compound library for cytotoxicity by measuring the viability of the cells based on the quantitation of the ATP.
Tox21 Assay Protocol Summary: Tet-on ROR gamma CHO cells were dispensed at 1,000 cells in 4 uL of culture medium per well into white wall/solid bottom 1536-well plates using a Multidrop Combi (Thermo Scientific, Waltham, MA) dispenser. Following incubation at 37 C and 5% CO2 for 4 hr, 23 nL of compounds dissolved in DMSO, positive controls or DMSO only were transferred by a Pintool station (Kalypsys, San Diego, CA) and after 2 hr incubation at 37 C, one ul of 1 uM (final concentration) of Doxycycline Hyclate was added to all the wells by using a Flying Reagent Dispenser (FRD) (Aurora Discovery, San Diego, CA). After 16 hr incubation at 37 C and 5% CO2, 5 uL of CellTiter-Glo reagent (Promega Corporation, Madison, WI) was added to each assay plate using FRD. After 30 min incubation at room temperature, luminescence was quantified on a ViewLux plate reader (Perkin Elmer, Waltham, MA).
% is set by controls: 0 for no effect and ±100 for the full control effect.

Row | Structure (SMILES) | outcome | activity, negative = cytotoxicity
1 | CC/C(C)=N\O[Si](C)(O/N=C(\C)CC)O/N=C(\C)CC | inactive | –
2 | CCNC(=O)NCc1cccc(Cl)c1 | inactive | –
3 | c1ccc(-c2nn[nH]n2)cc1 | inactive | –
4 | COC(=O)c1cc(Cl)cc(Cl)c1 | inactive | –
5 | NCc1ccc(S(N)(=O)=O)cc1 | inactive | –
6 | OC[C@@H](O)C(O)[C@@H](O)CO (stereo not given in full) | inactive | –
7 | CC(=O)OCC(=O)Nc1cc(C#N)cc(NC(=O)COC(C)=O)c1Cl | inactive | –
8 | CN(C)C(C)(C)CO | inactive | –
9 | C#CCN[C@@H]1CCc2ccccc21 | inactive | –
10 | Cc1cccc(Cl)c1 | inactive | –
11 | CCC(=O)Oc1ccc2c(c1)CC[C@@H]1[C@@H]2CC[C@@]2(C)[C@H]1C[C@@H](OC(=O)CC)[C@@H]2OC(=O)CC | inactive | –
12 | CN1CCOC(c2ccccc2)c2ccccc2C1 (stereo not given) | inactive | –
13 | Cn1nnc2c(C(N)=O)ncn2c1=O | inactive | –
14 | CC(C)[C@H]1CC[C@H](C)C[C@@H]1O | inactive | –
15 | O=[N+]([O-])c1c(Cl)cc(Cl)cc1Cl | inactive | –
16 | Cc1ccc(C(=O)O)cc1[N+](=O)[O-] | inactive | –
17 | C=CC(=O)CCCCC | inactive | –
18 | C/C(=C1\CCOC(=O)S1)N(C=O)Cc1cnc(C)nc1N | inactive | –
19 | CC(Oc1cc(Cl)ccc1Cl)C(=O)O (stereo not given) | inactive | –
20 | COc1cc2c(cc1OC)CN(C(=O)[C@H](C)N[C@@H](CCc1ccccc1)C(=O)O)[C@H](C(=O)O)C2 | inactive | –

Row | Structure (SMILES) | outcome | activity, negative = cytotoxicity
21 | CCC[C@@H]1C[C@@H](C(=O)N[C@@H]([C@H]2O[C@H](SC)[C@H](O)[C@@H](O)[C@H]2O)[C@@H](C)O)N(C)C1 | inactive | –
22 | O=C(NCN1CCOCC1)c1cnccn1 | inactive | –
23 | COc1ccc2c(c1)c1c3n2CCN(C)C3=NCC1 | inactive | –
24 | CCCCCCCCCOC(=O)CCCCC(=O)OCCCCCCC | inactive | –
25 | CCCCCCCCCCCCCBr | inactive | –
26 | C[C@@H](O)C(=O)O | inactive | –
27 | OCCN1CCOCC1 | inactive | –
28 | CC(=O)OC1CCCCC1C(C)(C)C (stereo not given) | inactive | –
29 | Cc1cc(C)c(C(=O)O)c(C)c1 | inactive | –
30 | CCCCCCCCCCCCCCCCCCOCCO | – | -10.1% [at 19 µM]
31 | C=CC/C=C/C | inactive | –
32 | CCCCCCCCCCCCCCCCCC#N | inactive | –
33 | COC(=O)c1ccccc1C(=O)O | inactive | –
34 | CC(=O)N[C@@H](CO)C(=O)N[C@@H](CC(=O)O)C(=O)N[C@@H](CCCCN)C(=O)N1CCC[C@H]1C(=O)O (Ac-SDKP-OH) | inactive | –
35 | CCCCCCCCCOC(=O)c1ccccc1C(=O)OCCCCCCCCC | inactive | –
36 | CCCC(=O)OC/C=C(\C)CCC=C(C)C | inactive | –
37 | O=C(CCCCC(=O)Nc1c(I)cc(I)c(C(=O)O)c1I)Nc1c(I)cc(I)c(C(=O)O)c1I | inactive | –
38 | CC(C)COC(=O)c1ccccc1 | inactive | –
39 | c1ccc2c(CC3=NCCN3)cccc2c1 | inactive | –
40 | CN1C[C@@H]2C[C@H]1CN2c1cc2c(cc1F)c(=O)c(C(=O)O)cn2C1CC1 | – | 0.279% [at 19 µM]
